A short description of assay [1]: qHTS assay for small molecule agonists of the p53 signaling pathway (AID 651631). Note: nearly all actives have a fitted effect of over 15% in size. Note: potency is the fitted concentration of half-maximal effect. The method, boiled down: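 Read-out is beta-lactamase FRET fluorescence measured 2 h after substrate addition at room temperature, in HCT-116 cells with a p53 response element-driven reporter exposed to compounds for 16 h at 37 °C.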
Background: In qHTS, concentration-response curves come from the screen itself.

Another assay concerns the target Aromatase (Homo sapiens) (UniProt P11511). Put plainly: qHTS assay to identify aromatase inhibitors (AID 743083; active = well fitted curve in the direction sought with a large enough effect in the repeat runs; an effect the other way counts as inactive or inconclusive; note: nearly all actives have a fitted effect of over 55% in size).
Assay [2] is described as follows: qHTS assay to identify small molecule antagonists of the retinoic acid receptor (RAR) signaling pathway (AID 1159552; active = well fitted curve in the direction sought with a large enough effect in the repeat runs; an effect the other way counts as inactive or inconclusive; note: nearly all actives have a fitted effect of over 50% in size; note: potency is the fitted concentration of half-maximal effect). The method in brief:
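Cells of the C3RL4 line were seeded, incubated overnight, then dosed with compounds in DMSO followed immediately by retinol (1 uM final). Six hours later luciferase detection reagent went in; signal was measured after 30 min at RT.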

Assay [3] in a line: qHTS assay to identify small molecule agonists of H2AX (AID 1224845; active = well fitted activation curve with a large enough effect in the signal ratio in the repeat runs, not every such curve was filed as active; the % refers to the signal ratio). The method, boiled down:
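Wild-type CHO-K1 cells, plated overnight, exposed 3hr at 37C to 15 concentrations (0.76% DMSO final). Lysed, then HTRF anti-pH2AX (S139) cryptate and anti-H2AX-d2 antibodies, 24 hr room temperature; 665/620 nm emission read.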

Assay [4] concerns the target Acetylcholinesterase (Homo sapiens) (UniProt P22303). Put plainly: Acetylcholinesterase (AChE) small molecule antagonists: colormetric cell-based qHTS assay (AID 1347395). Note: nearly all actives have a fitted effect of over 30% in size. The method in brief:
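Colorimetric read-out: DTNB detects thiocholine released when cellular AChE in SH-SY5Y cells hydrolyses acetylthiocholine. Cells attached overnight, received compound for 30 min at 37 C, then substrate mix for 90 min at 37 C.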

The target is the same in assay [5]. Kind of assay: Acetylcholinesterase (AChE) small molecule antagonists: enzyme-based qHTS assay (AID 1347397). Note: nearly all actives have a fitted effect of over 55% in size. The following applies: Potency: AChE enzyme activity inhibition; outcome: AChE enzyme activity inhibition. The method in brief: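 Recombinant human AChE (50 mU/mL) preincubated with compound 30 min at room temperature; acetylthiocholine plus DTNB then added, and thiocholine formation read colorimetrically after 10 min at room temperature. DMSO served as vehicle control.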

The target is the same in assay [6]. Kind of assay: Acetylcholinesterase (AChE) small molecule antagonists: fluorescence cell-based qHTS assay (AID 1347398). Note: nearly all actives have a fitted effect of over 50% in size. The conditions noted are these: Potency: AChE activity; outcome: AChE activity. The method in brief: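 SH-SY5Y cells (2000/well), attached overnight, incubated with compound 30 min at 37 C. Acetylthiocholine plus Thiolite Green then added for 40 min at room temperature. Thiocholine fluorescence (Ex/Em 490/520 nm) reports cellular AChE activity.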

Assay [7] has the same target. Put plainly: Acetylcholinesterase (AChE) small molecule antagonists: enzyme-based qHTS assay with human liver microsomes (AID 1347399). Note: nearly all actives have a fitted effect of over 60% in size. The conditions noted are these: Potency: qHTS inhibition; outcome: qHTS inhibition. The method, boiled down:
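Recombinant human AChE (50 mU/mL in the enzyme mix) and human liver microsomes (0.25 mg/mL final) were preincubated with compound and NADPH (0.25 mg/mL final) for 30 min at 37 C. Acetylthiocholine/DTNB was then added; thiocholine was read colorimetrically after 10 min at room temperature.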

Assay [8] in a line: qHTS assay to identify small molecule agonists of the estrogen related receptor (ERR) signaling pathway from Tox21 library (AID 1224849). Note: nearly all actives have a fitted effect of over 15% in size. The conditions noted are these: ERR reporter cell line, ONE-Glo luciferase, 18 h; at 92.4 µM (top of the series) unless noted. The method in brief:
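Six hours post-seeding at 37 C/5% CO2, ERR cells receive DMSO-solubilised compounds; after 18 h at 37 C, ONE-Glo reagent is applied and luminescence recorded.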

Assay [9] can be described thus: Caspase-3/7 induction in HepG2 cells by small molecules, qHTS assay (AID 1346978; active = well fitted curve in the direction sought with a large enough effect in the repeat runs; an effect the other way counts as inactive or inconclusive; note: nearly all actives have a fitted effect of over 15% in size). The method in brief: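 Wild-type HepG2 cells, 2,000/well, settled 5 hr at 37 C and 5% CO2, then compound-treated for 17 hr; caspase-3/7 activity read by luminescent Caspase-Glo 3/7 after 30 min at room temperature.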
Assay [10] can be described thus: qHTS assay to identify small molecule HDAC inhibitors (AID 1259364; active = well fitted curve in the direction sought with a large enough effect in the repeat runs; an effect the other way counts as inactive or inconclusive;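 note: wild-type HCT-116 cells with endogenous class I/II HDAC activity; top concentration of the series differs between compounds; nearly all actives have a fitted effect of over 45% in size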). The method, boiled down: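 Relative class I and II HDAC activity is taken from the luminogenic signal in HCT-116 cells, with compound exposure 2 hr and reagent development 30 min at room temperature.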
Assay [11] is described as follows: qHTS assay to identify small molecule agonists of the sonic hedgehog signaling (Shh) pathway (AID 1259368).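 Note: NIH/3T3-derived 3T3Gli1-Luc cells carrying a stable Gli1-driven firefly luciferase reporter; nearly all actives have a fitted effect of over 15% in size.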 The method, boiled down: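 Mouse fibroblast (NIH/3T3) reporter cells with stably integrated Gli1-Luc were treated 24 hr with compound; firefly luciferase luminescence served as the read-out.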
Assay [12] can be described thus: Caspase-3/7 induction in CHO-K1 cells by small molecules, qHTS assay (AID 1346980; active = well fitted curve in the direction sought with a large enough effect in the repeat runs; an effect the other way counts as inactive or inconclusive; note: nearly all actives have a fitted effect of over 15% in size). The method in brief:
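Wild-type CHO-K1 cells exposed to compounds for 17hr at 37 C, 5% CO2. Caspase-3/7 activity then measured by Caspase-Glo 3/7 luminescence after 30min at room temperature.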

Assay [13] can be described thus: qHTS assay to identify small molecule antagonists of the estrogen related receptor (ERR) signaling pathway - cell viability counter screen (AID 1224818; active = well fitted curve in the direction sought with a large enough effect in the repeat runs; an effect the other way counts as inactive or inconclusive;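 note: viability measured after 17.5 h of compound exposure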). The method, boiled down:
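In the same ERR cell assay, compound-treated wells (17.5 h, 37 C) were multiplexed with a fluorogenic viability reagent, CellTiter-Fluor, read after 30 min to flag cytotoxic substances.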

Assay [14] can be described thus: qHTS assay to identify small molecule antagonists of the estrogen related receptor (ERR) signaling pathway (AID 1224819; active = well fitted curve in the direction sought with a large enough effect in the repeat runs; an effect the other way counts as inactive or inconclusive;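 note: luminescence from an ERR-driven luciferase reporter measured with One-Glo reagent; nearly all actives have a fitted effect of over 50% in size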). The method, boiled down:
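qHTS in ERR cells, 2,000/well, 1536 format. Cpd (DMSO) added after 6 h settle, 18 h 37 C. One-Glo luminescence, 30 min RT.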

The nature of assay [15]: qHTS assay to identify small molecule agonists of the estrogen related receptor (ERR) signaling pathway (AID 1224820; active = well fitted curve in the direction sought with a large enough effect in the repeat runs; an effect the other way counts as inactive or inconclusive). The method in brief: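 Cells: ERR line from NTP, 2,000/well. Pre-incubation 6 h, 37 C/5% CO2. Compound (DMSO) pin transfer, 18 h 37 C. One-Glo, 30 min RT, luminescence.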
For assay [16], the system named is estrogen-related receptor alpha (ERRalpha) with PGC-1alpha coactivator, human. Put plainly: qHTS assay to identify small molecule antagonists of the estrogen related receptor signaling pathway with the pleiotropic PPARgamma coactivator (PGC) (AID 1224821).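 Note: lower luminescence signal means antagonism of PGC/ERR signalling; nearly all actives have a fitted effect of over 50% in size.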 The method, boiled down:
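Luminescent read-out (One-Glo, 30 min at room temperature) following 18 h treatment of PGC/ERR cells at 37 C with compounds delivered in DMSO. Cells had settled 6 h at 37 C/5% CO2 before dosing.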

Assay [17] can be described thus: qHTS assay to identify small molecule antagonists of the estrogen related receptor signaling pathway with the pleiotropic PPARgamma coactivator (PGC) cell viability counter screen (AID 1224822; active = well fitted curve in the direction sought with a large enough effect in the repeat runs; an effect the other way counts as inactive or inconclusive). The method, boiled down: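 Compounds in DMSO, with positive and negative controls, were applied to PGC/ERR cells (2,000/well) and left 17.5 h at 37 C before CellTiter-Fluor detection.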

A short description of assay [18]: qHTS assay to identify small molecule agonists of the estrogen related receptor signaling pathway with the pleiotropic PPARgamma coactivator (PGC) (AID 1224823; active = well fitted curve in the direction sought with a large enough effect in the repeat runs; an effect the other way counts as inactive or inconclusive). The method in brief:
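Steps: plate PGC/ERR cells at 2,000 cells/well; incubate 6 h, 37 C/5% CO2; pin-transfer compounds (DMSO); incubate 18 h, 37 C; add One-Glo; 30 min RT; read luminescence.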

Assay [19] concerns the target Aryl hydrocarbon receptor (Homo sapiens) (UniProt P35869). Put plainly: qHTS assay to identify small molecule that activate the aryl hydrocarbon receptor (AhR) signaling pathway (AID 743085; active = well fitted curve in the direction sought with a large enough effect in the repeat runs; an effect the other way counts as inactive or inconclusive). The method in brief:
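Cell line HG2L7.5c1 (human hepatoma, 20× DRE-luc). Plated, 5 h 37C, compound/DMSO added, 24 h 37C. CellTiter-Fluor 30 min 37C → fluorescence; then ONE-Glo 30 min RT → luminescence.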

Results on eleven molecules are retold here after PubChem BioAssay (Tox21).

Unmarked numbers belong to inactive results. Records with an inconclusive call do not appear. Activity calls are given as the source filed them. Unless noted, calls come from the whole dose curve.
% is set by controls: 0 for no effect and ±100 for the full control effect.

Chain of Acetylcholinesterase (Homo sapiens) (P22303 whole entry, looked up): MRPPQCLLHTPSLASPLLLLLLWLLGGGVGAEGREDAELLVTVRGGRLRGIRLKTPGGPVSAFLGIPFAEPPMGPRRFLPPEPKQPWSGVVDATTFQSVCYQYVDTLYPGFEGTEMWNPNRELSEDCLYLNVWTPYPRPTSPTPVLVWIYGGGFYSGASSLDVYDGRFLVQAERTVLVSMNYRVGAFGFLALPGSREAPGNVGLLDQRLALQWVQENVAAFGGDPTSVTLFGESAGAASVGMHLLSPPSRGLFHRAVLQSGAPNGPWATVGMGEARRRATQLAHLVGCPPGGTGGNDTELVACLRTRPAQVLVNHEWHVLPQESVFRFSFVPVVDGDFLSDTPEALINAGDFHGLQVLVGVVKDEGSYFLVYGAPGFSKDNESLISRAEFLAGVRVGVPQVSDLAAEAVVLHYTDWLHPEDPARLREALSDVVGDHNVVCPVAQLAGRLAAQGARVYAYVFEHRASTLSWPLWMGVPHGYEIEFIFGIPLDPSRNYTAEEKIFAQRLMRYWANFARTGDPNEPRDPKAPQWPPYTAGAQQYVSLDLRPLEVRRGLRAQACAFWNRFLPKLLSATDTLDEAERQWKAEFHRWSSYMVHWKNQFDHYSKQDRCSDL
Chain of Aromatase (Homo sapiens) (P11511 whole entry, looked up): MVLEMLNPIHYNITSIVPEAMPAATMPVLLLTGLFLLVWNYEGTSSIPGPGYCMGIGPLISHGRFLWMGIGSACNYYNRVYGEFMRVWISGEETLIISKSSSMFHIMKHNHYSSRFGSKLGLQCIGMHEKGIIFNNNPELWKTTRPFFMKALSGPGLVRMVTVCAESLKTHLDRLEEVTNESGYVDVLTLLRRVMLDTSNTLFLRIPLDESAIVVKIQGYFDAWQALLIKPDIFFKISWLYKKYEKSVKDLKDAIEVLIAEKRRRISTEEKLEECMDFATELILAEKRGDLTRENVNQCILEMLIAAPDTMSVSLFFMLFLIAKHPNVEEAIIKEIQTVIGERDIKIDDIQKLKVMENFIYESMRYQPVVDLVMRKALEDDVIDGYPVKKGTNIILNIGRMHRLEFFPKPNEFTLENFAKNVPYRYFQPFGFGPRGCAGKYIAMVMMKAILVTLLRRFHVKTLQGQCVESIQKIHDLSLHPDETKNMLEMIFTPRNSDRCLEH
Chain of Aryl hydrocarbon receptor (Homo sapiens) (P35869 whole entry, looked up): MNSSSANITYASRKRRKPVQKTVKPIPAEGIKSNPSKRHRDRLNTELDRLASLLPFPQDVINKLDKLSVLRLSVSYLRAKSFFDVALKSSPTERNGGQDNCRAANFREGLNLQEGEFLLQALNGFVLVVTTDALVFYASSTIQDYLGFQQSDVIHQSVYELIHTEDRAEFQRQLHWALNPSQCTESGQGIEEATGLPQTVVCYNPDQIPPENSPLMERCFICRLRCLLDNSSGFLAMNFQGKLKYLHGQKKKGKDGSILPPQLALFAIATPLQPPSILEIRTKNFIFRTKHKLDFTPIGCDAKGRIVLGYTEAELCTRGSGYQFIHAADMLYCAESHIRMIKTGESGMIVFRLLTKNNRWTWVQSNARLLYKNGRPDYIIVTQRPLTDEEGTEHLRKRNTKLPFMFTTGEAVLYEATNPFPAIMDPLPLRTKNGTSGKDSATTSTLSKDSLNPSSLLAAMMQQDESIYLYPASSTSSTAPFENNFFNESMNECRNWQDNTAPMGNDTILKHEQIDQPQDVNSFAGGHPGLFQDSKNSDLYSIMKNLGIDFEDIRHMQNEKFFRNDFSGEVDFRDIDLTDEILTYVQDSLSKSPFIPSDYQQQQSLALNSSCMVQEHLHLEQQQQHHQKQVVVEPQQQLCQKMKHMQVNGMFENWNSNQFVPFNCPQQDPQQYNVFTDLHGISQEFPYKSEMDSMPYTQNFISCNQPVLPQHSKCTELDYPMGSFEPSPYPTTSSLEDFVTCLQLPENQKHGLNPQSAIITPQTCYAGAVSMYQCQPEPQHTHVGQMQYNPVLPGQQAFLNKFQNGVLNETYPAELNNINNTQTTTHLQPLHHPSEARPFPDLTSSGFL

On to `Nc1ccc(Cl)cc1[N+](=O)[O-]`, for which the Potency result (in assay [1]; with Aromatase (Homo sapiens); in assay [2]; in [3]; in [4]; in [5]) was “inactive” throughout. Besides, the Potency result in assay [6] and in assay [7] was “inactive” throughout.
Regarding `Brc1cc(Br)cc(Br)c1`, the Potency result in [3], in assay [9], in assay [4], in assay [5], in assay [6] and in assay [7] was “inactive” throughout. Further, the activity change, positive = activation in [8] was -1.12%.
Take `C[C@]12CC[C@@H](O)C[C@@H]1CC[C@@H]1[C@@H]2CC[C@]2(C)C(=O)CC[C@@H]12`: the Potency result in [3] and in assay [9] was “inactive” each time. The molecule was called inactive in [10], in assay [11] and in [12].
With `ClC1=C(Cl)C(Cl)(Cl)C(Cl)=C1Cl`, the Potency entry in assay [2], in assay [9], in [4], in [5], in assay [6] and in assay [7] was “inactive” in each case.
For `CC(c1ccccc1)(c1ccc(O)cc1)c1ccc(O)cc1`, in [8], the activity change, positive = activation was -53.1%. Also, the call in [10], in assay [11] and in [12] was inactive. Moreover, the Potency entry in assay [4], in [6] and in [7] was “inactive” in each case.
In the case of `COc1ccc(C(c2ccc(OC)cc2)C(Cl)(Cl)Cl)cc1`, the Potency in assay [1] was 30.6 µM (active). In addition, the Potency result (with Aromatase (Homo sapiens); in assay [2]; in [13]; in assay [14]; in [15]; in assay [16]) was “inactive” each time. The Potency result in [17], in [18], in [9], in assay [4], in assay [5] and in assay [6] was “inactive” throughout. The Potency entry in assay [7] is “inactive”. In assay [8], the activity change, positive = activation is -35.3%. Further, the molecule was classed as inactive in assay [11] and in assay [12].
`CCc1cccc(CC)c1N`: the Potency result (in assay [1]; with Aromatase (Homo sapiens); in [19]; in assay [3]; in assay [4]; in assay [5]) was “inactive” in each case. In addition, the Potency entry in assay [6] and in assay [7] was “inactive” each time.
On to `Brc1c2ccccc2c(Br)c2ccccc12`, for which the figures for the activity, negative = inhibition (in the assay with Aromatase (Homo sapiens); in [2]; in assay [4]) were 2.07% [at 8.47 µM], 4.27% [at 8.39 µM] and 0.841% [at 10.5 µM], respectively. Further, in assay [19], the activation is -3.68% [at 8.47 µM]. Also, the activation (H2AX phosphorylation) in [3] is -2.5% [at 14 µM]. Also, the values for the activity change, negative = inhibition in assay [5], in assay [6] and in assay [7] were 0.273% [at 10.5 µM], 6.02% [at 10.5 µM] and 1.07% [at 10.5 µM], respectively.
For `O=C(Nc1ccccc1-c1ccc(Cl)cc1)c1cccnc1Cl`, the Potency entry in assay [19], in assay [2], in [13], in assay [14], in assay [15] and in [16] was “inactive” each time. Besides, the Potency result in assay [17], in assay [18], in assay [3], in assay [9], in [4] and in assay [5] was “inactive” in each case. The Potency entry in assay [6] and in assay [7] was “inactive” throughout. In assay [8], the activity change, positive = activation was -31.8%. Moreover, the outcome in assay [10], in assay [11] and in [12] was inactive.
On to `ClC(Cl)=C(c1ccc(Cl)cc1)c1ccccc1Cl`, for which the call in assay [10], in assay [11] and in [12] was inactive. Besides, the Potency entry in [9], in assay [4], in assay [5], in assay [6] and in assay [7] was “inactive” each time.
Regarding `Cc1nnc2n1-c1sc(CCc3ccc(CC(C)C)cc3)cc1C(c1ccccc1Cl)=NC2C` (configuration not stated), the Potency result in assay [19], in [4], in assay [5], in assay [6] and in [7] was “inactive” in each case. In assay [2], the Potency is 33.5 µM (active). In addition, the activity change, positive = activation in assay [8] is -59.4% [at 42.5 µM]. In addition, the result in [10], in assay [11] and in assay [12] was inactive.
